Screening data deposited in PubChem BioAssay by University of Kansas High Throughput Screening Laboratory.
mHTT-CaM PPI inh = inhibitors of human mutant huntingtin-calmodulin interaction. P42858. actives 3.6% (n = 190,000). AID 1671202. AlphaScreen His-mHTT/GST-CaM binding, luminescence. inhibition, % at 15 µM;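 note: 0% = both proteins with DMSO and 100% = one protein alone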
Pf apPOL block = Pf-apPOL DNA polymerase inhibition | Recombinant Pf-apPOL, molecular beacon fluorescence, 1.5 h | AID 1794808 | inhibition, % at 10 µM | actives 0.25% (n = 210,000)
An asterisk follows results filed as active; x = no result shown. Hits are enriched below; roughly 3.6% of the tested compounds scored in any of these assays. Cut-off read from the data, not from the text of the source: active = inhibition above about 50%; inactive = the rest.

SMILES	mHTT-CaM PPI inh	Pf apPOL block
O=C(c1ccc([N+](=O)[O-])cc1)N1N=C(c2ccncc2)CC1(O)C(F)(F)F (centres undefined)	5.0	82.7*
CCOC(=O)N1CCc2nn(CC(=O)Nc3ccc(C(F)(F)F)cc3)c(=O)cc2C1	17.7	-6.4
CCSC1=N/C(=C\c2c(OC)cc(OC)cc2OC)C(=O)S1	43.0	-80.8
O=C(c1cccc(F)c1)N(CCCn1ccnc1)c1nc2c(F)cccc2s1	25.9	-7.1
FC(F)(F)c1ccc(CSc2c[nH]c3ccccc23)cc1	87.0*	-8.1
O=C(c1ccc2c(c1)nc1n2CCCCC1)N1CCN(c2ccccc2)CC1	11.1	-4.9
CCCn1c(C2CCN(C(=O)c3ccco3)C2)nc2cccnc21 (centres undefined)	13.1	7.0
COc1ccc(OC)c(CN2CCc3nc(N4CCN(c5ncccn5)CC4)ncc3C2)c1	98.9*	-0.2
CCOC(=O)CC[C@H]1CC[C@]2(CCCN(C(=O)c3ccno3)C2)O1	78.3*	-2.6
Cc1ccc(N2NC(=O)/C(=C\c3cccs3)C2=O)cc1Cl	2.0	0.5
CCCc1noc(-c2c(O)c3ccccc3[nH]c2=O)n1	-10.2	-2.8
CC(=O)Nc1ccc(N=Cc2cc(C)cc(I)c2O)cc1	65.0*	-7.3
O=C1CCCC2=C1C(c1cc(Br)ccc1F)n1ncnc1N2 (centres undefined)	-4.0	0.8
CC(=O)Nc1ccccc1C(=O)C(=O)NC1CCCC(C)C1C (centres undefined)	8.0	2.7
O=C(CSc1nc2c(c(=O)n1-c1ccccc1)SCC2)c1ccc(Cl)cc1	-7.0	1.3
O=C(CNc1ccccc1-c1nc2ccccc2[nH]c1=O)NCCc1ccccc1	-4.0	2.5
CCOC1=CC(=Cc2c(N)n3nc(C(F)(F)F)sc3nc2=O)C=CC1=O	4.0	2.8
Cc1cc2c(cc(C(=O)N3CCOCC3)n2CC2CCC2)s1	16.0	-7.6
CC1=C(C(=O)Nc2cccc(C(F)(F)F)c2)C(c2ccccn2)C2=C(CC(C)(C)CC2=O)N1 (centres undefined)	-2.0	-9.0
O=C(NCc1ccccc1Cl)C1CCN(C(=O)Nc2cccs2)CC1	58.1*	-5.6
CC1=C(C(=O)Nc2cccc(C(F)(F)F)c2)C(c2cccc([N+](=O)[O-])c2)C2=C(CCCC2=O)N1 (centres undefined)	52.0*	-6.6
O=S(=O)(c1ccccc1)c1nc(-c2ccccc2)oc1N1CCOCC1	1.0	-2.9
CCOc1ccc(/C=C2\SC(=N)N(c3ccc4c(c3)OCO4)C2=O)cc1OC	11.0	-6.2
Cc1ccc(C)c(N2CCN(C(=O)c3ccc(-c4nccnc4N(C)C)cc3)CC2)c1	94.2*	-4.1
CN1c2ccccc2C(C)(C)C12C=Cc1cc(Br)cc([N+](=O)[O-])c1O2 (centres undefined)	x	-499.2
SMILES	mHTT-CaM PPI inh	Pf apPOL block
CCOc1ccc(NC2=CC(=NS(=O)(=O)c3ccccc3)c3ccccc3C2=O)cc1	66.0*	-5.1
Cc1ccsc1C=C1C(=O)c2ccccc2C1=O	50.0*	-2.6
CSc1nc2c(c(Nc3ccc(C)cc3)n1)CCC2	10.8	-10.8
CC(=O)C1=C(C)NC(SCC(N)=O)=C(C#N)C1c1cccc([N+](=O)[O-])c1 (centres undefined)	0.0	-2.9
COc1ccc(C(=O)N2CCCC(c3ccnc(Nc4cccc(F)c4)n3)C2)c(OC)c1 (centres undefined)	-7.7	-4.8
COC(=O)c1ccc(C=C2Oc3c(ccc(O)c3CN3CCCCC3C)C2=O)cc1 (centres undefined)	51.5*	-27.9
COc1cc(S(=O)(=O)n2cnc3cc(C)c(C)cc32)c(C)cc1C	18.0	-55.0
CCn1c(=O)c2c(ncn2Cc2ccccc2C)n(-c2ccc(F)cc2)c1=O	7.4	-3.6
O=C(Nc1sc2c(c1C(=O)NC1CCS(=O)(=O)C1)CCCC2)c1ccc(F)cc1 (centres undefined)	-1.4	-4.8
O=C(O)CN1C(=O)/C(=C2/SC(N3CCOCC3)=NC2=O)c2cc(Br)ccc21	-0.4	2.5
O=C(Nc1nc(-c2ccccc2)cs1)c1ncn[nH]1	23.5	-1.2
COc1cc(/C=C2/N=C(c3ccc([N+](=O)[O-])cc3)OC2=O)cc(OC)c1OC	4.0	-0.9
Cc1cccc(N(CC(=O)N2CCN(c3ccccc3)CC2)S(=O)(=O)c2ccccc2)c1C	45.5	-12.8
CCOc1cccc2sc(N(Cc3ccccn3)C(=O)c3nn(C)cc3C)nc12	-5.9	-0.2
COc1ccc(C2=NC3(CCCCC3)N(CC(=O)Nc3ccccc3)C2=O)cc1	18.4	-5.6
N#CC1=C(N)Oc2n[nH]c(-c3ccccn3)c2C1c1cccnc1 (centres undefined)	29.0	-3.3
CCOC(=O)/C=C(/C)Nc1nonc1NC(C)=O	-5.6	x
O=C(NC1CCCc2ccccc21)c1cc2n(n1)CCCN(Cc1ccc(F)cc1)C2=O (centres undefined)	21.2	-6.1
Cc1cccc(C(=O)N2CCCC2c2cc(C(C)C)on2)c1 (centres undefined)	-4.0	-0.7
Cc1cccc(C(=O)Nc2ccc([N+](=O)[O-])c(NC(=O)c3cccc(C)c3)c2)c1	1.5	79.6*
